# Activity calls are given as the source filed them. Unless noted, no rule for the calls is given here.
# Legend:
# [1] = tested on: Wnt5a (protein binding on small-molecule microarray); test: small molecules binding Wnt5a protein – biophysical, small-molecule microarray, 635/667 nm fluorescence, primary screen (AID 1142); details: 635 nm fluorescence, higher = more signal;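 also: fluorescence read at 667 nm with signal to noise per printed feature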
# [2] = ATP-based viability of Huh7 replicon cells – cell-based, CellTiter-Glo luminescence, basal, 48 h, cytotoxicity control for HCV replication inhibitor project, primary screen (AID 1143); details: higher = more signal, called active from +8 up or from −8 down;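 also: Huh7 hepatoma cells carrying a hepatitis C replication reporter with no stimulus; test concentration not given here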
# [3] = Pseudomonas biofilm growth suppression – PAO1 strain, BacTiter-Glo luminescence, LB-PBS, primary screen (AID 1144); details: P. aeruginosa PAO1 biofilm, 12 h, higher = more signal
# [4] = basal CRE-LacZ reporter activity in PC12 – cell-based, unstimulated, primary screen (AID 1145); details: no forskolin, luminescence, 4.5 h, higher = more signal, called active from +8 up or from −8 down
# [5] = forskolin-driven CRE-LacZ activity in PC12 – cell-based, CRE-LacZ reporter, forskolin-stimulated, primary screen (AID 1146); details: luminescence, 4.5 h, higher = more signal, called active from +8 up or from −8 down;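 also: PC12 cells with 6xCRE LacZ reporter stimulated by forskolin 10 µM; beta-galactosidase reporter signal reflecting CREB driven transcription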
# [6] = molecular target: Streptavidin (Streptomyces avidinii) (UniProt P22629); test: compounds binding control protein streptavidin – biophysical, small-molecule microarray, 635/667 nm fluorescence, artefact control for SMM compound annotation, primary screen (AID 1147); details: higher = more signal;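 also: signal reflects streptavidin binding to arrayed compounds as a control protein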
# Chain of Streptavidin (Streptomyces avidinii) (P22629 whole entry, looked up): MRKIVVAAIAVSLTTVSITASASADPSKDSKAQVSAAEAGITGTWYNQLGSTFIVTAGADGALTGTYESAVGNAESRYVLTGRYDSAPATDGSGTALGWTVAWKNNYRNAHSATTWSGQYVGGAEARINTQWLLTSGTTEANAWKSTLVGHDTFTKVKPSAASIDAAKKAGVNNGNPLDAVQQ
# [7] = probe aInhba binding on compound microarray – biochemical, small-molecule microarray, 635/667 nm fluorescence, primary screen (AID 1148); details: higher = more signal;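 also: score merges 667nm spot fluorescence with signal-to-noise for antibody binding to printed compounds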
# [8] = molecular target: Torsin-1A (Homo sapiens) (UniProt O14656); test: TOR1A wild-type binding on microarray – cell lysate, small-molecule microarray, lysate, 635/667 nm, primary screen (AID 1149); details: COS7 hTOR1A-WT lysate, 635 nm fluorescence, higher = more signal
# Chain of Torsin-1A (Homo sapiens) (O14656 whole entry, looked up): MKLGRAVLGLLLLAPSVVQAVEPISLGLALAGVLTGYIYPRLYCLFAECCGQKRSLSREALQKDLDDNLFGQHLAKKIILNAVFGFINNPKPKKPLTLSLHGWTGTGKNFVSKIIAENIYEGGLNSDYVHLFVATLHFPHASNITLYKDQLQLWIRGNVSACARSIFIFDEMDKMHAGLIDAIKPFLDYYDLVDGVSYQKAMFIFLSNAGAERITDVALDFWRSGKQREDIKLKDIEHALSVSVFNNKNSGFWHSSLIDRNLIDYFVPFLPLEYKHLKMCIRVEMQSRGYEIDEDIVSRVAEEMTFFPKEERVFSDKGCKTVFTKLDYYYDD
# [9] = molecular target: Torsin-1A (Homo sapiens) (UniProt O14656); test: torsin A mutant lysate binding on microarrays – cell lysate, small-molecule microarray, COS7 lysate, 635/667 nm fluorescence, primary screen (AID 1150); details: COS7 hTOR1A mutant lysate, 635 nm fluorescence, higher = more signal;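 also: score pools 667 nm emission and signal to noise measuring lysate protein binding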
# [10] = tested on: Sonic hedgehog protein (Shh); test: Sonic hedgehog microarray binding compounds – biochemical, small-molecule microarray, 635/667 nm fluorescence, primary screen (AID 1151); details: 635 nm fluorescence, higher = more signal;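 also: Shh protein binding to compounds spotted on small-molecule microarray slides; score combines spot fluorescence intensity with signal-to-noise across triplicate slides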
# [11] = optical density shifts of acrAB sulA E. coli – strain DRC41, OD650, 48 h, E. coli filamentation inducer project, primary screen (AID 1152); details: higher = more signal, called active from +8 up or from −8 down;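 also: E. coli MC1000 strain DRC41 lacking acrAB efflux pump and sulA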
# [12] = probe aLefty1 binding on compound microarray – biochemical, small-molecule microarray, 635/667 nm fluorescence, primary screen (AID 1153); details: higher = more signal;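 also: score merges spot fluorescence with signal-to-noise ratio from the scanned slide images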
# [13] = plasmodial surface anion channel blockers, osmotic lysis – cell-based, P. falciparum Indochina, OD700, 1 h, primary screen (AID 1154); details: P. falciparum Indochina infected RBC osmotic lysis, higher = more signal, called active from +8 up or from −8 down
# [14] = plasmodial surface anion channel blockers, osmotic lysis – cell-based, P. falciparum Indochina, OD700, 2 h, primary screen (AID 1155);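 also: lysis reports solute entry through the parasite surface anion channel PSAC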; details: P. falciparum Indochina infected erythrocytes, higher = more signal, called active from +8 up or from −8 down
# [15] = changes in parasitized red cell lysis, either direction – P. falciparum Indochina, OD700, 3 h, PSAC antagonist project, primary screen (AID 1156); details: P. falciparum-infected erythrocytes, osmotic lysis, higher = more signal, called active from +8 up or from −8 down
# [16] = plasmodial surface anion channel blockers, osmotic lysis – cell-based, P. falciparum Indochina, OD700, 18 h, primary screen (AID 1157); details: P. falciparum Indochina infected erythrocytes, osmotic lysis OD700, 18 h; higher = more signal, called active from +8 up or from −8 down
# [17] = S6 kinase pathway phospho-S6 level changes – cell-based, A549, cytoblot, luminescence, serum-stimulated, primary screen (AID 1158); details: 5 h, higher = more signal;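 also: serum-stimulated A549 lung adenocarcinoma cells; signal is phosphorylated S6 detected by cytoblot immunostaining with HRP secondary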
# [18] = molecular target: NADPH oxidase 2 (Homo sapiens) (UniProt P04839); test: compounds shifting NOX2 Amplex Red fluorescence – cell-based, HEK293-NOX2, PMA-stimulated, NOX inhibitor project, primary screen (AID 1159); details: 45 min, higher = more signal, called active from +8 up or from −8 down; also: test concentration not given here
# Chain of NADPH oxidase 2 (Homo sapiens) (P04839 whole entry, looked up): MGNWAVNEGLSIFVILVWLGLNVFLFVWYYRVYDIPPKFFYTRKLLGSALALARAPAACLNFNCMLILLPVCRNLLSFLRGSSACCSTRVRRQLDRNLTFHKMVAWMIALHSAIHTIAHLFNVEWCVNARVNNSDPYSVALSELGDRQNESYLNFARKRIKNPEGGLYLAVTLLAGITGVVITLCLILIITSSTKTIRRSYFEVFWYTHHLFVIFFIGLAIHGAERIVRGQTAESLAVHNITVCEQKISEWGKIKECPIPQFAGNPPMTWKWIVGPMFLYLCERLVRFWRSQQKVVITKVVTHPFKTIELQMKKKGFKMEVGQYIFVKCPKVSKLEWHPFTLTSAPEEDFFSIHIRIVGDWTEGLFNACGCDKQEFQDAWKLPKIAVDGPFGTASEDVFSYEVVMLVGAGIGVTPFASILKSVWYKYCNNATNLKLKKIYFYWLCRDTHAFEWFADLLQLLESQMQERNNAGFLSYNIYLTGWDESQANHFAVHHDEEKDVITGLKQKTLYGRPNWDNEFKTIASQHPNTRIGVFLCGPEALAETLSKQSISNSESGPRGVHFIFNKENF
# [19] = molecular target: NADPH oxidase 4 (Homo sapiens) (UniProt Q9NPH5); test: compounds shifting NOX4 Amplex Red fluorescence – cell-based, HEK293-NOX4, tetracycline-induced, NOX inhibitor project, primary screen (AID 1160); details: HEK293-NOX4, Amplex Red H2O2 fluorescence, 45 min; higher = more signal, called active from +8 up or from −8 down
# Chain of NADPH oxidase 4 (Homo sapiens) (Q9NPH5 whole entry, looked up): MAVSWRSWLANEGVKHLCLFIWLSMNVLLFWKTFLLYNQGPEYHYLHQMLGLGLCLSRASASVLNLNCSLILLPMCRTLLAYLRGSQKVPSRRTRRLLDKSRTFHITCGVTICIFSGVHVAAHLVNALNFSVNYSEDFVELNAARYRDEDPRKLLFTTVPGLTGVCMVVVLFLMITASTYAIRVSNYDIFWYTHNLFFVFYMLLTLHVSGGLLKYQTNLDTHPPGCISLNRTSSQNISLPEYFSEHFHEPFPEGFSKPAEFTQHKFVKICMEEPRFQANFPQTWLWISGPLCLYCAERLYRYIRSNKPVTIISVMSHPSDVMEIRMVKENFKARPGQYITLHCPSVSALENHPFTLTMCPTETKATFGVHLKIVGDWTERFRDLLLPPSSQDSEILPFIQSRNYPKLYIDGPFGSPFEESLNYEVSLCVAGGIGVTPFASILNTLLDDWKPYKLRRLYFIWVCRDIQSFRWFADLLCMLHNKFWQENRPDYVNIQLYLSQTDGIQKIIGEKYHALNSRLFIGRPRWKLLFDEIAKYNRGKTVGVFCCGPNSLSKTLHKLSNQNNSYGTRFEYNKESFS
# [20] = molecular target: NADPH oxidase 5 (Homo sapiens) (UniProt Q96PH1); test: compounds shifting NOX5 Amplex Red fluorescence – cell-based, HEK293-NOX5, NOX inhibitor project, primary screen (AID 1161); details: HEK293-NOX5, ionomycin, 45 min, higher = more signal
# Chain of NADPH oxidase 5 (Homo sapiens) (Q96PH1 whole entry, looked up): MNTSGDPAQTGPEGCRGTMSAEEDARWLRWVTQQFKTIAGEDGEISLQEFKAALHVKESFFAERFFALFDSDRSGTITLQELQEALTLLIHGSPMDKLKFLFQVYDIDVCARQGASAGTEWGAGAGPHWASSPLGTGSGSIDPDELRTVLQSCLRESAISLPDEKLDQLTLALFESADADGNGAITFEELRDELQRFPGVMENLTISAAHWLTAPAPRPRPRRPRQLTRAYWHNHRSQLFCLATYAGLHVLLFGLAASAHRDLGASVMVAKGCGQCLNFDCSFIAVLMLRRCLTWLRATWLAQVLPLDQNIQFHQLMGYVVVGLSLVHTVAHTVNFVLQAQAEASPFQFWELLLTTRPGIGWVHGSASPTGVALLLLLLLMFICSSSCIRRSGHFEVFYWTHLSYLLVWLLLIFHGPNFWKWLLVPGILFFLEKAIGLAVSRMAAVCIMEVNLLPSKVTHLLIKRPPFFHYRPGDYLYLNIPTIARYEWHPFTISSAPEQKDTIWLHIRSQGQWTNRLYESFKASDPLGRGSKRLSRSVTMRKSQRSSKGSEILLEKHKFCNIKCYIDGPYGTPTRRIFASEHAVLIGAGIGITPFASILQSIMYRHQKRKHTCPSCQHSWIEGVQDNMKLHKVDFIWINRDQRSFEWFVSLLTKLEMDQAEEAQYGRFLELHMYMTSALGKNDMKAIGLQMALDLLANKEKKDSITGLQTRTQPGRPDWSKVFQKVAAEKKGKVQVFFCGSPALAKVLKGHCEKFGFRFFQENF
SMILES,composite z-score [1],z-score [2],z-score [3],z-score [4],z-score [5],composite z-score [6],composite z-score [7],composite z-score [8],composite z-score [9],composite z-score [10],z-score [11],composite z-score [12],z-score [13],z-score [14],z-score [15],z-score [16],z-score [17],z-score [18],z-score [19],z-score [20]
C[C@H]1C2[C@H](Cc3ccccc3)NC(=O)[C@]23C(=O)N[C@H](Cc2ccccc2)C(=O)N2CCC[C@H]2C(=O)NC/C=C\C/C=C/C3[C@@H]2O[C@]12C (stereo not given in full),0.072,-0.832 (inactive),-1.44 (inactive),0.403 (inactive),-0.399 (inactive),0.206,-0.126,0.221,0.44,0.639,0.637 (inactive),-0.026,1.4 (inactive),-1.49 (inactive),-1.3 (inactive),-2.52 (inactive),0.477,0.977 (inactive),1.14 (inactive),1.73
C=C(CCCC)/C(=C/C[C@H](OC(=O)c1ccncc1)c1ccccc1OCCO)c1cnc2ccccc2c1,0.265,-0.401 (inactive),0.0698 (inactive),-0.583 (inactive),0.494 (inactive),1.74,-0.0471,0.609,0.712,1.45,-0.244 (inactive),0.11,23.7 (active),4.64 (inactive),1.08 (inactive),1.02 (inactive),0.0376,-1.22 (inactive),-0.281 (inactive),-1.45
COCCOC(=O)N1C(=O)[C@@]2(c3cc(C#CCCO)ccc31)[C@H](C(=O)N1CCCCCCC1)[C@H]1C(=O)O[C@H](c3ccccc3)[C@H](c3ccccc3)N1[C@@H]2c1ccc(OCCO)cc1,0.87,-1.2 (inactive),-0.589 (inactive),-0.581 (inactive),-0.571 (inactive),1.43,1.38,1.8,1.44,1.53,0.712 (inactive),2.45,7.78 (inactive),1.37 (inactive),-1.22 (inactive),0.982 (inactive),-0.215,0.931 (inactive),0.94 (inactive),0.603
C=CC[C@@]12N=C(c3ccc(OCCCO)cc3)O[C@@H]1c1ccccc1N(C)C2=O,1.25,-4.44 (inactive),-0.0229 (inactive),0.297 (inactive),-0.845 (inactive),0.248,0.268,-0.0951,0.713,1.42,1.12 (inactive),0.349,33.2 (active),32.3 (active),2.02 (inactive),3.46 (inactive),0.368,-2.99 (inactive),-0.963 (inactive),-1.85
COc1ccc([Si](C)(C)[C@@H]2[C@@H](CC(=O)N3CCC[C@H]3CO)O[C@]3(C(=O)N(c4ccccc4)c4ccccc43)[C@H]2C)cc1,0.155,-4.58 (inactive),0.439 (inactive),-0.0815 (inactive),0.334 (inactive),0.578,0.0047,0.491,0.466,1.53,2.66 (inactive),-0.0718,0.616 (inactive),-0.748 (inactive),1.1 (inactive),-1.44 (inactive),0.499,2.54 (inactive),1.74 (inactive),2.4
O=C(OCc1ccccc1)C1=CCC2c3[nH]c4ccccc4c3C(=O)C1N2S(=O)(=O)c1ccccc1[N+](=O)[O-] (stereo not given),0.794,-1.26 (inactive),-0.00859 (inactive),-0.0137 (inactive),-0.451 (inactive),0.745,0.11,0.498,0.497,0.488,-1.33 (inactive),-0.192,7.08 (inactive),2.13 (inactive),0.105 (inactive),1.1 (inactive),-0.605,0.663 (inactive),-0.294 (inactive),-1.97
CCS[C@H]1[C@@H](C(=O)O)[C@H](c2ccc(C)cc2)N(S(=O)(=O)c2ccc(C)cc2)[C@@H]1CC,0.261,-0.0715 (inactive),-0.54 (inactive),-0.928 (inactive),-0.334 (inactive),0.68,0.206,-0.0832,0.477,-0.7,0.409 (inactive),0.157,1.56 (inactive),1.02 (inactive),-0.129 (inactive),0.831 (inactive),-0.0726,0.983 (inactive),-0.149 (inactive),0.271
CC(C)C[C@@H]1NC(=O)[C@@H]2C[C@H](C(=O)O)[C@H](c3cccc(OCCO)c3)N2C1=O,0.64,-1.07 (inactive),0.133 (inactive),0.826 (inactive),1.41 (inactive),-0.811,-0.209,0.198,1.09,0.188,0.649 (inactive),-0.0966,3.95 (inactive),0.373 (inactive),-0.917 (inactive),0.0571 (inactive),-0.129,1.34 (inactive),0.663 (inactive),2.01
NCCCCCCNC(=O)[C@@H]1C[C@@H]2C(=O)NCC(=O)N2[C@@H]1c1ccc(O)cc1,0.387,-0.402 (inactive),-2.2 (inactive),-1.07 (inactive),0.0413 (inactive),0.718,-0.104,1.3,0.665,2.18,0.812 (inactive),-0.0126,0.846 (inactive),1.04 (inactive),4.22 (inactive),0.497 (inactive),0.257,-0.302 (inactive),0.4 (inactive),0.182
CC(C)c1ccc(NN2C(C(O)c3ccc(B(O)O)cc3)C=CC3C(=O)N(c4ccccc4)C(=O)C32)cc1 (stereo not given),0.262,-0.0793 (inactive),-1.06 (inactive),0.815 (inactive),1.65 (inactive),1.26,0.108,0.201,1.26,0.528,-1.04 (inactive),0.0595,1.93 (inactive),0.698 (inactive),0.421 (inactive),1.27 (inactive),-0.999,-1.02 (inactive),-2.31 (inactive),-4.18
C=CCNC(=O)[C@@H]1[C@H]2C(=O)O[C@H](c3ccccc3)[C@H](c3ccccc3)N2[C@H](c2ccc(O)cc2)[C@@]12C(=O)Nc1ccc(C#CCNC(N)=O)cc12,-0.525,-0.0804 (inactive),-0.233 (inactive),1.21 (inactive),-0.434 (inactive),-0.325,-0.339,-0.138,0.121,0.316,-1.29 (inactive),0.186,0.448 (inactive),-0.261 (inactive),-0.519 (inactive),0.32 (inactive),-0.203,0.334 (inactive),-0.211 (inactive),0.0297
C=C(C(=O)CC[C@@H](OC(=O)c1cccnc1)c1ccccc1OCCO)C(C)C,-0.0008,-1.25 (inactive),-0.0644 (inactive),8.13 (active),1.17 (inactive),-0.405,-0.0112,0.784,0.962,1.37,0.151 (inactive),0.106,15.1 (active),2.08 (inactive),0.759 (inactive),0.601 (inactive),0.149,-0.551 (inactive),-0.118 (inactive),-1.34
COC(=O)[C@@]1(Cc2ccc(F)cc2)[C@H]2c3cc(C(=O)N(C)C)n(Cc4ccc(Cl)c(C(F)(F)F)c4)c3C[C@H]2CN1C(=O)c1ccccc1,0.156,-2.95 (inactive),0.44 (inactive),1.34 (inactive),0.778 (inactive),2.37,0.588,0.146,0.751,-0.823,-1.91 (inactive),1.54,7.17 (inactive),2.13 (inactive),0.512 (inactive),1.72 (inactive),-0.186,0.23 (inactive),-1.2 (inactive),0.627
COc1cc(NN2C(C(O)c3ccco3)C=CC3C(=O)N(c4ccccc4)C(=O)C32)cc(OC)c1OC (stereo not given),-0.286,-2.49 (inactive),-0.225 (inactive),0.0501 (inactive),-0.462 (inactive),0.0123,-0.153,-0.967,0.594,0.179,-1.37 (inactive),-0.441,0.886 (inactive),-1.47 (inactive),1.06 (inactive),-1.28 (inactive),1.29,-3.15 (inactive),-4.23 (inactive),-5.73
CC(C)OC(=O)C=C1C[C@@H](c2ccccn2)O[C@@H](c2ccccn2)O1,0.144,-0.891 (inactive),0.589 (inactive),-0.0137 (inactive),-0.322 (inactive),0.546,-0.0001,0.0581,0.0457,1.7,-0.167 (inactive),-0.0559,5.54 (inactive),1.2 (inactive),-0.277 (inactive),0.562 (inactive),-0.0693,-0.223 (inactive),-0.461 (inactive),-0.405
COC(=O)C(CC#Cc1ccc2c(c1)[C@]1(C(=O)N2)[C@H](c2ccc(OCCO)cc2)N2[C@H](c3ccccc3)[C@H](c3ccccc3)OC(=O)[C@H]2[C@@H]1C(=O)Nc1nc2ccccc2s1)C(=O)OC,0.35,-1.68 (inactive),-1.39 (inactive),-0.375 (inactive),1.33 (inactive),1.53,-0.157,1.36,0.414,0.588,1.99 (inactive),-0.0611,4.42 (inactive),1.76 (inactive),0.66 (inactive),1.82 (inactive),-0.206,1.18 (inactive),0.786 (inactive),1.03
COC(=O)[C@@]1(Cc2ccccc2)N=C(c2ccc(OCCCO)cc2)O[C@H]1c1ccccc1,0.912,-4.45 (inactive),0.35 (inactive),1.45 (inactive),-2.12 (inactive),-0.369,0.0816,0.348,1.74,-0.0883,0.792 (inactive),0.236,23.4 (active),12.2 (active),0.737 (inactive),1.89 (inactive),-0.182,-5.76 (inactive),-0.904 (inactive),-3

# Reference: PubChem BioAssay
